# Experimental data as given in PubChem BioAssay (NCI).
# Compounds without any hit were thinned out: in the full panel of roughly 83,000, 20% have a hit.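 Values shown are percent growth following 48 h exposure of cells in 96-well plates to a single concentration of compound; below 10 was considered active.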 Unmarked numbers belong to inactive results. Active and inactive are the calls of the source.
# Test system: U251 CNS
# Assay: NCI-60 one-dose screen, 48 h (100 = growth as untreated, 0 = no growth, -100 = all killed)
# Details: 10 µM unless noted
row,Structure (SMILES),growth
1,CC/C(=C(/c1ccc(O)cc1)c1ccc(OCCN2CCCCC2)cc1)c1ccc(OC)cc1,8.72% (active)
2,CNC(=O)c1cc(Oc2ccc3c(c2)sc2nc(-c4ccc(NC(=O)[C@@H](NC(=O)OC)C(C)C)cc4)cn23)ccn1,81.6%
3,Cn1c(=O)[nH]c(=O)c2nc3c(nc21)-c1ccccc1C3=O,106%
4,COC1C(O)CC(OC2CC(OC3CC(O[C@@H]4C(=O)c5c(cc6cc(OC7CC(OC8CC(O)C(O)C(C)O8)C(O)C(C)O7)c(C)c(O)c6c5O)CC4[C@H](OC)C(=O)O)OC(C)C3O)OC(C)C2O)OC1C (stereo partly specified),0.444% (active)
5,N#CC1=C(N)Oc2c(sc3c(F)cccc23)C1c1ccc([N+](=O)[O-])cc1 (stereo unspecified),-64.5% (active)
6,COc1ccc(/C=C(/C(=O)N2CCNCC2)c2cc(OC)c(OC)c(OC)c2)cc1O,19.6%
7,Cc1ccc(NC(=O)c2cc3ccccc3cc2O)c(C)c1,97.5%
8,N#Cc1c(-c2ccccc2)nc2c(c(-c3ccccc3)nn2-c2ccccc2)c1-c1ccc(N2CCCCC2)cc1,96.8%
9,O=C(Nc1ccccc1O)c1ccc(CNc2ccnc(C(F)(F)F)c2)cc1,60.3%
10,COc1cc(/C=C2\C(=O)N(CCCOc3cc(O)c4c(=O)cc(-c5ccccc5)oc4c3)c3ccccc32)cc(OC)c1O,60.9%
11,CN1C(=O)N2CN3CCCN(C3)CN3C(=S)NC1C23 (stereo unspecified),101%
12,O=c1oc2ccccc2cc1-c1nn(-c2ccccc2)cc1-c1nn[nH]n1,104%
13,COc1cc(OC)c2c(=O)c3c(CC=C(C)C)cc(OC)c(O)c3oc2c1,85.1%
14,COC(=O)c1c2c(c[n+]([O-])c1C)C(=O)C=C(NCc1ccccc1)C2=O,-93.1% (active)
15,N#C/C(=C\c1ccc(-c2cccc(Cl)c2)o1)C(=O)Nc1ncc(Cc2ccc(Cl)cc2)s1,16.9%
16,O=C(/C=C/c1ccccc1)c1ccc(-n2cc(CN3CCN(c4cc5c(cc4F)c(=O)c(C(=O)O)cn5C4CC4)CC3)nn2)cc1,42.2%
17,N#Cc1ccc(/C=C/c2cn(-c3ccccc3)nc2-c2cccc([N+](=O)[O-])c2)cc1,46.7%
18,c1ccc(Cn2cc3c(c2-c2ccccc2)CCc2cnoc2-3)cc1,55.5%
19,NCCCNc1nc2ccccc2c2c(=O)c3cc(Cl)ccc3sc12,-95.1% (active)
20,Cc1cc(C)c2c(c1)N(C)c1ncnc(-n3c(C)nc4cc(C)ccc43)c1CC2C (stereo unspecified),34.5%
21,CSc1ccc2c3c(n(CCCn4ccnc4)c(=O)c2c1)-c1ccccc1C3=O,12.7%
22,COc1ccc(C(=O)/C=C/c2ccccc2)cc1S(N)(=O)=O,26.2%
23,COc1ccc(/C=N/Nc2c3ccccc3nc3ccccc23)cc1,93.4%
24,CC1(C)CC[C@]23CC[C@]4(C)[C@H](CC[C@@H]5[C@@]6(C)C/C(=C/O)C(=O)C(C)(C)[C@@H]6CC[C@]54C)[C@H]2[C@H]1OC3,105%
25,CS(=O)(=O)Nc1cc(-c2ccc3ncnc(Nc4ccc5c(cnn5Cc5ccccc5F)c4)c3c2)cnc1Cl,46.3%
26,Cc1nc2sc(C(=O)Nc3cccc4ccccc34)c(N)c2cc1C(=O)c1ccccc1,22.8%
